The supplement of paper PMC10849652
Of roughly 7,900 targets only a part is listed; those with a hit were picked by preference. About 0.6% of all pairs of compound and target were hits. Values without a mark were called inactive.

Assays:
Test in all cases: log2 fold change, soluble protein after heating vs DMSO (PISA); higher = thermal stabilisation; K562 cells, 10 uM, 30 min; active = over 0.2 and 3.5 SD of the protein, either way, in both replicates (recomputed)
[1] = compound: CS(=O)(=O)c1ccc(-c2cnc(N)c(C(=O)Nc3ccccc3)n2)cc1
Method in brief: (§1)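 Soluble protein was quantified by TMTpro 16plex LC-MS/MS after channel sums were equalised. It was obtained as the supernatant after 21,000xg for 90 min from pooled aliquots of K562 cells (2×10^6 cells/mL, 10 μM compound, 30 min) heated for 3 min across 48°C-58°C and extracted in PBS with 0.5% NP-40 at 4°C. Thermal stability values are relative to control samples and come from duplicates. They are given as log2 fold changes.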

crizotinib = compound: C[C@@H](Oc1cc(-c2cnn(C3CCNCC3)c2)cnc1N)c1c(Cl)ccc(F)c1Cl [crizotinib]
Method in brief: as §1

[2] = compound: C[C@@H]1COCCN1C2=NC(=NC(=C2)C3(CC3)S(=O)(=O)C)C4=C5C=CNC5=CC=C4
Method in brief: as §1

[3] = compound: C[C@H](C1=CC=C(C=C1)C(=O)NC2=C3C=CNC3=NC=C2)N
Method in brief: as §1

duvelisib = compound: C[C@H](Nc1ncnc2nc[nH]c12)c1cc2cccc(Cl)c2c(=O)n1-c1ccccc1 [duvelisib]
Method in brief: as §1

gandotinib = compound: Cc1cc(Nc2cc(CN3CCOCC3)c3nc(C)c(Cc4ccc(Cl)cc4F)n3n2)n[nH]1 [gandotinib]
Method in brief: as §1

tozasertib = compound: Cc1cc(Nc2cc(N3CCN(C)CC3)nc(Sc3ccc(NC(=O)C4CC4)cc3)n2)n[nH]1 [tozasertib]
Method in brief: as §1

[4] = compound: Cc1cc(SCc2sc(-c3ccc(C(F)(F)F)cc3)nc2C)ccc1OCC(=O)O
Method in brief: as §1

doramapimod = compound: Cc1ccc(-n2nc(C(C)(C)C)cc2NC(=O)Nc2ccc(OCCN3CCOCC3)c3ccccc23)cc1 [doramapimod]
Method in brief: as §1

ispinesib = compound: Cc1ccc(C(=O)N(CCCN)[C@@H](c2nc3cc(Cl)ccc3c(=O)n2Cc2ccccc2)C(C)C)cc1 [ispinesib]
Method in brief: as §1

UniProt Q9NXX6, sequence (Q9NXX6 whole entry, looked up): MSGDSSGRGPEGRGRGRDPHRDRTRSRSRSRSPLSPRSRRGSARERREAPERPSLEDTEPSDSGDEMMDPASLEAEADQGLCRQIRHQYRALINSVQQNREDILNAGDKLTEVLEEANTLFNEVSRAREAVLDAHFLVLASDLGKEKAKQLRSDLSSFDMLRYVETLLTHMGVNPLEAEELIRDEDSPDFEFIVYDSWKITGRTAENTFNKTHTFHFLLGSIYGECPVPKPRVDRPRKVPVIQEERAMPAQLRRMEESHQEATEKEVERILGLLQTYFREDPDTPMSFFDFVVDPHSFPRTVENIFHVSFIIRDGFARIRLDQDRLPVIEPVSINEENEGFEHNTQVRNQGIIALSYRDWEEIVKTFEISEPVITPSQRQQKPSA
UniProt P11586, sequence (P11586 whole entry, looked up): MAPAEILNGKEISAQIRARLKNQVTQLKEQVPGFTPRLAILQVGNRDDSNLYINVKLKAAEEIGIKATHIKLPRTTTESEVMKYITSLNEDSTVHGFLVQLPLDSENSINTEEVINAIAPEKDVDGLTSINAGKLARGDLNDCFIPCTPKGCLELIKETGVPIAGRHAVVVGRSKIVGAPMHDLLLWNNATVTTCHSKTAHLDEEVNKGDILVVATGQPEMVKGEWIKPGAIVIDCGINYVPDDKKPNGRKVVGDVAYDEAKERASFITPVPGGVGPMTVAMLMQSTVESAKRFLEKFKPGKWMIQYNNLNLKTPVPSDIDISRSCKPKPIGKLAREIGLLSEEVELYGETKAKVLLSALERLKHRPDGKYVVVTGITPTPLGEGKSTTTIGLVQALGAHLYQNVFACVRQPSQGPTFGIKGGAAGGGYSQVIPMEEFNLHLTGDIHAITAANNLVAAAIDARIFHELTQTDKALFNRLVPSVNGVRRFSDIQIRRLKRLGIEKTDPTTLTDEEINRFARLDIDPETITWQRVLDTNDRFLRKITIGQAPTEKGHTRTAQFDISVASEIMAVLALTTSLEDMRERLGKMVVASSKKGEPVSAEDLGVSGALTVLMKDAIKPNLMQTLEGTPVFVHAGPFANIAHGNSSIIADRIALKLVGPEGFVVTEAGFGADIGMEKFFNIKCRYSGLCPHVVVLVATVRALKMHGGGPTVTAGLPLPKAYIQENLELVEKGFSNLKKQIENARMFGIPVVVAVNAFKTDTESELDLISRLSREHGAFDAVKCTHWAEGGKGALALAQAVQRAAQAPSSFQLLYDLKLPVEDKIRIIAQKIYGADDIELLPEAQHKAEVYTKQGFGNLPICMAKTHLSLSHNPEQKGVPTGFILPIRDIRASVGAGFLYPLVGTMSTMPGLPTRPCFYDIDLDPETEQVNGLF
UniProt Q9BV86, sequence (Q9BV86 whole entry, looked up): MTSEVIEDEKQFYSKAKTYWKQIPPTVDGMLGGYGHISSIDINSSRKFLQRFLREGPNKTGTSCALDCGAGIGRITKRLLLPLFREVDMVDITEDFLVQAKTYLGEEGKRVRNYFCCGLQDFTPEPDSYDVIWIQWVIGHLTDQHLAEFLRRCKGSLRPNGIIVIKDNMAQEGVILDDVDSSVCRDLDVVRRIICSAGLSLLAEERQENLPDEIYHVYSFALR
UniProt Q9HBL8, sequence (Q9HBL8 whole entry, looked up): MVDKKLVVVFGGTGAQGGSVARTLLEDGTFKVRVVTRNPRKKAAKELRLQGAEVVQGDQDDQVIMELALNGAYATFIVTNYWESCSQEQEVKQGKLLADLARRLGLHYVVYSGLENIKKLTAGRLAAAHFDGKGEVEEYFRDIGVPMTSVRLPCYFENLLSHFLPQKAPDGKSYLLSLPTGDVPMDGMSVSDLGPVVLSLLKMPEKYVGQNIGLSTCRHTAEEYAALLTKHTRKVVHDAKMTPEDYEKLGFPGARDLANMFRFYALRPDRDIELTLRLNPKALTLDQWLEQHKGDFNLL
UniProt Q96PU5, sequence (Q96PU5 whole entry, looked up): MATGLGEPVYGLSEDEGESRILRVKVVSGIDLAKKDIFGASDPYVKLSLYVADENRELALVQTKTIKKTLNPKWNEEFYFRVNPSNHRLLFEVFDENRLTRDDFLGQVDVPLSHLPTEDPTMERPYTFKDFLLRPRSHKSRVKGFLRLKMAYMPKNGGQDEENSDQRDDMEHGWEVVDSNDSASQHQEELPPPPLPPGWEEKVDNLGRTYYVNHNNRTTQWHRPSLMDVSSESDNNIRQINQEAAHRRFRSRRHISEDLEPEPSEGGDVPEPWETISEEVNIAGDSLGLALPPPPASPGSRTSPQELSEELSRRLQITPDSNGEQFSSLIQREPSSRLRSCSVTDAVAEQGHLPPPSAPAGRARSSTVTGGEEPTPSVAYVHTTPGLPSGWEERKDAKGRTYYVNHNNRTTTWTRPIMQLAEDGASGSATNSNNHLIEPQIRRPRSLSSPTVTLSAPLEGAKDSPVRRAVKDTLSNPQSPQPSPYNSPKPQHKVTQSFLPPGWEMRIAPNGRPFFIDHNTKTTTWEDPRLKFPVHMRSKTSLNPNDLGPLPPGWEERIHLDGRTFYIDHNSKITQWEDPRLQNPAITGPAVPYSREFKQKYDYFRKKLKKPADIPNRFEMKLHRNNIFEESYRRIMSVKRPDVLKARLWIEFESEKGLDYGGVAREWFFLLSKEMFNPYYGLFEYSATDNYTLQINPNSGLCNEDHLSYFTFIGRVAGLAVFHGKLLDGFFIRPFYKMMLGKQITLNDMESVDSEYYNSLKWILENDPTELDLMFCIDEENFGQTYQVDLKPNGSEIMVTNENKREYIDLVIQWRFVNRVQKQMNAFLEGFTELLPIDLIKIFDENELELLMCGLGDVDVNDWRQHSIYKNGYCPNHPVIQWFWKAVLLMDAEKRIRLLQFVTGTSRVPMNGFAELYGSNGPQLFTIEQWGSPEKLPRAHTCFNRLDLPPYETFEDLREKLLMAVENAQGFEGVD
UniProt Q96BN8, sequence (Q96BN8 whole entry, looked up): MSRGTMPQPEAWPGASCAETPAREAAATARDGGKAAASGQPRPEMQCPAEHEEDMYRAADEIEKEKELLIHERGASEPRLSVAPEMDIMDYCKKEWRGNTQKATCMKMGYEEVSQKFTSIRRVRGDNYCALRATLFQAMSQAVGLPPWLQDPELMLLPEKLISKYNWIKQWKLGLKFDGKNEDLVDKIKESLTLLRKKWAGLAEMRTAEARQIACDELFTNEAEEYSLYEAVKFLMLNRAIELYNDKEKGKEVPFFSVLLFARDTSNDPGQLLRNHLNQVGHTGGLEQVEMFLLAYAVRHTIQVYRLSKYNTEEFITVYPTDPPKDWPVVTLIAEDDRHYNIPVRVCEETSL
UniProt Q96MF7, sequence (Q96MF7 whole entry, looked up): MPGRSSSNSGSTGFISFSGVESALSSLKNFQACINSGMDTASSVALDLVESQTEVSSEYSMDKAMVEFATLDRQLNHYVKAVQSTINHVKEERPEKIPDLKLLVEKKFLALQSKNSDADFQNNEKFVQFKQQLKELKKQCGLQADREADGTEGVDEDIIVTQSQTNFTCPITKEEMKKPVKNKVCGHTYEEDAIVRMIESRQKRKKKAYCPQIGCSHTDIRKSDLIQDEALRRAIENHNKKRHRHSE
UniProt Q9H019, sequence (Q9H019 whole entry, looked up): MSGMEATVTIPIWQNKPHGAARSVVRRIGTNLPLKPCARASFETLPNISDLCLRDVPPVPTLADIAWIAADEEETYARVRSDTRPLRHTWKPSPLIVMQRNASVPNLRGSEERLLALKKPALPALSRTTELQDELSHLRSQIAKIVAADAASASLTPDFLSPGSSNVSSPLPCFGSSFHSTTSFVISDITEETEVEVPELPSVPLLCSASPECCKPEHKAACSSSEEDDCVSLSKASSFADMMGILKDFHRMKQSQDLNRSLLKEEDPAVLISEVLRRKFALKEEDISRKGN
UniProt Q9Y2X3, sequence (Q9Y2X3 whole entry, looked up): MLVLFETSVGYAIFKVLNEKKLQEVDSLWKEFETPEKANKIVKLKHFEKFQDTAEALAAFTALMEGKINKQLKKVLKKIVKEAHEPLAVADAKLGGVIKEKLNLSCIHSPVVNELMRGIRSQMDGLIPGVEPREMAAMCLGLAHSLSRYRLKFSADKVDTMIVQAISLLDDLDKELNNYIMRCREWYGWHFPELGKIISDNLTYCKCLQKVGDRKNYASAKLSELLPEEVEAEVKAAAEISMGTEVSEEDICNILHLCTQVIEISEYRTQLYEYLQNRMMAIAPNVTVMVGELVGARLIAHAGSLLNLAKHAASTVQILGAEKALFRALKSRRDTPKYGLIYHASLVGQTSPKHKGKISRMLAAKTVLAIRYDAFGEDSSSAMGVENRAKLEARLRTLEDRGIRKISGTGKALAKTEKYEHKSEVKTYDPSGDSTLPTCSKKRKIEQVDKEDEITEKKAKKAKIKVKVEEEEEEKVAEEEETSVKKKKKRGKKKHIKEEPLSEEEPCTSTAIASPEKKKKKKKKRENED
UniProt O00483, sequence (O00483 whole entry, looked up): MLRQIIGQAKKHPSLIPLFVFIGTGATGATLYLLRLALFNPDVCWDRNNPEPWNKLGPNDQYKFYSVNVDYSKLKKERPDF
UniProt Q9UQ49, sequence (Q9UQ49 whole entry, looked up): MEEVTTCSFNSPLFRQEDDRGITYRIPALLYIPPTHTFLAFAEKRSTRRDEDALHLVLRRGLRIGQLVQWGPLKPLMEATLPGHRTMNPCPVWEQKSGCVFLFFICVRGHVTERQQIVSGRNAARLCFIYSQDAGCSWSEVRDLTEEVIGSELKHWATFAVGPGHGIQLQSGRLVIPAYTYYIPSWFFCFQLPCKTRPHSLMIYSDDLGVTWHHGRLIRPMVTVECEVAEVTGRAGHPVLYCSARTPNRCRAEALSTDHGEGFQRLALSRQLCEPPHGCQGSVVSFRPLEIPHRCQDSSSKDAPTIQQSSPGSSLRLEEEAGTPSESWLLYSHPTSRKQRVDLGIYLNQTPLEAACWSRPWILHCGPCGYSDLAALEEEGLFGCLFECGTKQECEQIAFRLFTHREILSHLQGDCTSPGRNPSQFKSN

Target	log2 fold change [1]	log2 fold change (crizotinib)	log2 fold change [2]	log2 fold change [3]	log2 fold change (duvelisib)	log2 fold change (gandotinib)	log2 fold change (tozasertib)	log2 fold change [4]	log2 fold change (doramapimod)	log2 fold change (ispinesib)
NSMCE2 (UniProt Q96MF7)	0.001	0.051	-0.038	-0.024	-0.011	-0.131	0.043	-0.042	0.004	0.044
NTMT1 (UniProt Q9BV86)	0.128	0.039	0.074	-0.029	0.054	0.093	0.067	0.021	0.071	0.02
NOP58 (UniProt Q9Y2X3)	0.006	0.047	-0.061	0.242	0.004	0.121	0.025	-0.001	0.098	0.103
PACRGL (UniProt Q8N7B6)	-0.074									
MTHFD1 (UniProt P11586)	0.101	-0.15	0.107	-0.003	0.016	-0.077	-0.054	0.054	-0.053	-0.021
NEU3 isoform 2 (UniProt Q9UQ49)	0.062									
NDUFA4 (UniProt O00483)	-0.045	0.138	0.162	-0.055	0.142	-0.099	0.025	0.022	0.034	0.204
NMRAL1 (UniProt Q9HBL8)	0.228	0.469	0.054	0.04	0.046	-0.169	-0.056	-0.009	0.001	-0.103
NA, A0A096LPI6	-0.014	0.079	0.03	-0.015	0.018	0.04	-0.034	-0.051	-0.038	0.047
NDUFB10 (UniProt O96000)	0.024	-0.025	0.012	0.027	0.023	-0.029	-0.002	0.024	0.003	-0.073
MRPS24 (UniProt Q96EL2)	0.014	-0.031	0.192	0.082	-0.009	-0.117	0.048	0.094	-0.028	-0.427 (active)
MTFR1L (UniProt Q9H019)	0.059	-0.162	-0.088	0.153	-0.146	-0.123	-0.084	0.039	0.042	-0.329
OTULIN (UniProt Q96BN8)	-0.099	-0.079	0.04	0.036	-0.027	-0.088	0.098	0.073	-0.095	-0.208
NSMCE4A (UniProt Q9NXX6)	0.038	0.072	-0.055	-0.009	0.119	0.144	0.086	0.054	0.047	0.062
NDUFA7 (UniProt M0R0N0)	0.095									
NEDD4L (UniProt Q96PU5)	0.015	-0.005	-0.071	-0.105	0	0.015	0.088	0.083	0.026	-0.037
NCKAP1 isoform 2 (UniProt Q9Y2A7)	-0.021	-0.071	0	-0.08	-0.006	-0.093	-0.017	0.031	-0.027	0.034
